Test results taken from PubChem BioAssay AID463173 (ICCB-Longwood Screening Facility, Harvard Medical School, 2010).
In all, about 52,000 compounds went through this assay and about 4,300 (8.3%) were called active. What follows is part of a selection rich in actives, with near analogues and random picks from the rest. Unmarked numbers belong to inactive results. No stated cut-off is given here; in the data, active means survival mostly below about 52% (no sharp cut-off); inactive means mostly above about 56%.

test system: DeltatarO mutant; assay: growth inhibition of S. aureus wild type versus tarO mutant, primary screen, teichoic acid synthesis inhibitors, RN4220, OD600 (AID 463173); conditions: OD600, 18 h, stronger effect = lower value, screened at 18.75 µg/mL (by protocol)

Row | SMILES | survival
1 | CCOc1cc(C(=O)Nc2ccc3c(c2)n(C)c(=O)c(=O)n3C)cc(OCC)c1OCC | 84%
2 | COc1cc(C2c3c(oc4ccc(F)cc4c3=O)C(=O)N2c2nc(C)c(C)s2)cc(OC)c1OC (stereo not drawn) | 157%
3 | O=C(Cn1cc(SCc2ccc(Br)cc2)c2ccccc21)N1CCCCC1 | 80%
4 | COCCN=Cc1c(NCCOC)nc2ccccn2c1=O | 103%
5 | CCc1ccc(/C=C(/C#N)c2nc(-c3ccc(C)cc3)cs2)cc1 | 8% (active)
6 | Cc1ccc(N2CCN(S(=O)(=O)c3cc(Br)cc4c3N(C(=O)C3CC3)CC4)CC2C)cc1 (stereo not drawn) | 70%
7 | Cc1cccn2c(=O)c(C(=O)NCCc3ccc(Cl)cc3)cnc12 | 83%
8 | CC1CCCCN1c1nc(-c2ccc(C(C)(C)C)cc2)nc2ccccc12 (stereo not drawn) | 3% (active)
9 | Cc1cccc(C)c1-n1ncc(C(=O)NCCCN2CCCCC2)c1C1CCN(C(=O)OC(C)(C)C)CC1 | 89%
10 | O=C(O)C(=Cc1ccc(-c2cccc(C(F)(F)F)c2)o1)C(=O)O | 65%
11 | Cc1ccc(NC(=O)CSc2nc3ccccc3nc2Cc2ccccc2F)cc1F | 107%
12 | CCc1ccc2[nH]c(=O)c(CN(CCO)C(=S)NCc3ccco3)cc2c1 | 88%
13 | N#Cc1ccc(NC(=O)CNCC2CCCCC2)cc1 | 100%
14 | COc1ccc(C(=O)Nc2cccc(OCc3cc(=O)n4c5c(sc4n3)CCCC5)c2)cc1 | 55%
15 | CCCCOc1ccc(C(=O)NCCc2csc(-c3cccc(F)c3)n2)cc1 | 96%
16 | Cc1ccc(Oc2nc3c(c(=O)n(Cc4ccccc4)c(=O)n3C)n2C)cc1C | 44%
17 | CCCN1C(C(=O)c2ccccc2)=C(OC(=O)COc2ccc(C)cc2)c2ccccc2S1(=O)=O | 19% (active)
18 | COc1ccccc1CNC(=O)c1c(O)nc2c(C)cccn2c1=O | 69%
19 | Cc1ccc(C)c(Cn2c(-c3cccs3)nc3ccccc32)c1 | -3% (active)
20 | O=C(Nc1nc2ccc(F)cc2s1)c1nc(S(=O)(=O)Cc2ccccc2F)ncc1Cl | 80%
21 | O=C(Nc1sc2c(c1C(=O)N1CCCCC1)CCCC2)c1ccccc1Cl | 69%
22 | CCc1ccc(CNC(=O)c2ccc(CS(=O)(=O)Cc3ccccc3C)o2)cc1 | 79%

Row | SMILES | survival
23 | Cc1nc2cc(C(F)(F)F)ccc2n1C1CCN(CC(=O)N2CCCC2)CC1 | 109%
24 | O=C(Nc1nc2n(n1)C(c1ccc(F)cc1)C=C(c1ccccc1)N2)c1ccco1 (stereo not drawn) | 41% (active)
25 | Cc1ccc(C(=O)NCC(=O)OCc2cc(=O)n3ccsc3n2)cc1 | 74%
26 | CCc1nc2ccccc2n1CCCCOc1cccc(C)c1 | -2% (active)
27 | O=C(Nc1ccccc1O)c1csc2c1CCCC2 | 80%
28 | CCOC(=O)c1cc(S(=O)(=O)NCc2ccc(Cl)cc2)[nH]n1 | 87%
29 | COc1ccc(CCn2c(=O)c3cccnc3n(CC(=O)Nc3ccc(C)cc3C)c2=O)cc1OC | 78%
30 | CCN(c1ccccc1)S(=O)(=O)c1ccc(F)c(C(=O)Nc2ccc(C)cc2)c1 | 100%
31 | Cc1ccc(NC(=O)CCSc2nc(-c3ccco3)cc(C(F)(F)F)n2)cc1F | 48%
32 | COc1ccc(CCNC(=O)CSC2=Nc3ccccc3C3=NC(CCC(=O)NCc4ccccc4)C(=O)N23)cc1OC (stereo not drawn) | 107%
33 | CCOc1ccccc1CN1CCc2nc(N3CCN(C)CC3)ncc2C1 | -2% (active)
34 | Cc1ccc2c(CC(=O)N(Cc3ccc(N(C)C)cc3)Cc3ccco3)coc2c1C | 45% (active)
35 | O=C(NC1CCCC1)c1ccc2c(c1)N(Cc1ccccc1)C(=O)c1ccccc1S2 | 105%
36 | O=C(CSc1nc2c(c(=O)[nH]1)CCC2)Nc1ccccc1C(F)(F)F | 72%
37 | COc1ccc(-c2cc(C(F)(F)F)nc(NCc3ccccc3)n2)cc1 | -4% (active)
38 | Cc1nc(SCC(=O)OCN2C(=O)c3ccccc3C2=O)n[nH]1 | 80%
39 | COc1ccc(NC(=O)CC2C(=O)N(c3cccc(C)c3)C(=O)N2C2CCCCC2)cc1 (stereo not drawn) | 69%
40 | Cc1ccc(NC(=O)NCCOCCn2c(=O)oc3ccccc32)cc1C | 86%
41 | Cc1ccc(Nc2c(-c3ccsc3)nc3c(C)cccn23)cc1 | 20% (active)
42 | Cc1cccc(-c2nc(SCC(=O)Nc3ccc4c(c3)OCCO4)c(-c3ccccc3)[nH]2)c1 | 58%
43 | CCSc1nc2n(n1)C(c1ccc(Cl)cc1Cl)C(C(=O)Nc1ccccc1C)=C(C)N2 (stereo not drawn) | 67%
44 | O=C(Nc1cc(-c2nc3cc(Cl)ccc3o2)ccc1Cl)c1cccc2ccccc12 | 44% (active)

Row | SMILES | survival
45 | CCn1nc(-c2ccccc2)c(-c2ccccc2)c(C(=O)Nc2ccc(S(N)(=O)=O)cc2)c1=O | 66%
46 | Cc1c(Cl)cccc1N1CC(c2nc3ccccc3n2Cc2ccccc2F)CC1=O (stereo not drawn) | 41%
47 | CCOc1ccc(NC(=O)c2ccc(F)c(S(=O)(=O)N(Cc3ccc(C(=O)OC)cc3)Cc3ccc(OC)c(OC)c3)c2)cc1 | 47% (active)
48 | Cc1cccc(CNS(=O)(=O)c2csc(C(N)=O)c2)c1 | 76%
49 | COC(=O)c1c(SCC(=O)Nc2cc(C)cc(C)c2)[nH]c2ccccc2c1=O | 39% (active)
50 | CC(C)c1ccc(NS(=O)(=O)c2cc(Br)cc3c2N(C(=O)C2CC2)CC3)cc1 | 56%
51 | Cc1ccccc1CNC(=O)CCCn1c(=O)c2cccn2c2cccnc21 | 114%
52 | O=C(NCCc1ccccc1)c1ccc2c(c1)nc1n2CCOC1 | 109%
53 | Cc1ccccc1Cn1c(=O)n(CCCCC(=O)NCc2ccccc2Cl)c(=O)c2ccccc21 | 93%
54 | CCOC(=O)c1c(NC(=O)c2cc(CC)on2)sc(C)c1C | 144%
55 | O=C(c1cccc(F)c1)N1CCC(c2c[nH]c3ccccc23)(c2c[nH]c3ccccc23)CC1 | 86%
56 | Cc1ccc(N2CCN(C(=O)c3c(C)oc4ncnc(N5CCCCC5)c34)CC2)c(C)c1 | 77%
57 | Cc1ccc2nc(-c3ccc(NC(=O)COc4ccccc4C(C)(C)C)cc3)sc2c1 | 114%
58 | CCc1ccc(CNC(=O)Cn2c(-c3cccs3)cc3cc(F)ccc32)cc1 | 119%
59 | O=C(C1CCC(Cn2c(=O)c3sccc3n(Cc3cccc(F)c3)c2=O)CC1)N1CCCCC1 (stereo not drawn) | 92%
60 | Cc1ccc(CSc2nc(N)cc(N)n2)cc1 | 114%
61 | CCN(CC)CCN1C(=O)c2ccccc2NC1c1ccccc1F (stereo not drawn) | 106%
62 | COc1ccc(N2CCN(CCCNC(=O)c3ccc4nc(Cc5ccccc5)oc4c3)CC2)cc1 | 93%
63 | COc1ccc(CCNC(=O)C(=O)NCC(c2ccco2)S(=O)(=O)c2cccs2)cc1 (stereo not drawn) | 99%
64 | CCCCNC(=O)CN1C(=O)COc2ccc(S(=O)(=O)N3CCCCCC3)cc21 | 80%
65 | COc1ccccc1CNC(=O)c1ccc2c(c1)N(Cc1cccc(Cl)c1)C(=O)c1ccccc1S2(=O)=O | 37% (active)
66 | Cc1oc2ncnc(N3CCOCC3)c2c1C(=O)NCc1ccc(Cl)cc1 | 94%

Row | SMILES | survival
67 | CCC1CCCCN1C(=O)CSc1nc2c([nH]c3ccccc32)c(=O)n1-c1ccc(OC)cc1 (stereo not drawn) | 25% (active)
68 | O=C(Cn1ncc2c(=O)oc3ccccc3c21)NCc1ccc(Cl)cc1 | 86%
69 | COc1ccccc1C(=O)NCc1ccc2c(c1)CCN2C(=O)c1cccc(C)c1 | 77%
70 | C/C(=C\C(=O)c1cccnc1)Nc1ccccc1O | 103%
71 | CCc1ccc2oc(C(=O)N(Cc3cccc(Cl)c3)Cc3ccco3)c(C)c2c1 | 53%
72 | CNc1ccc(-c2nc(-c3ccncc3)no2)cc1[N+](=O)[O-] | 108%
73 | COc1ccc2nc(NC(=O)c3cc(=O)c4cc(C)cc(C)c4o3)sc2c1 | 69%
74 | Cc1ccc(C)c(NC(=O)c2cc(S(=O)(=O)NCCC3=CCCCC3)ccc2F)c1 | 52% (active)
75 | Cc1ccc(NC(=O)[C@H](Cc2ccccc2)N2Cc3ccccc3C2=O)cc1F | 84%
76 | Cc1cccc(-n2cnc3cc(C(=O)NCc4ccccc4Cl)ccc32)c1 | 72%
77 | CCCC(=O)Oc1c(Sc2ccc(Cl)cc2)c(C)nn1-c1ccccc1 | 23% (active)
78 | Cc1ccc(Cn2cc(CCC(=O)NCc3ccccc3F)c3ccccc32)cc1 | 77%
79 | O=C(O)c1cccc2cc[nH]c12 | 101%
80 | CC(=O)c1cc2c(cc1N/C(=N/S(=O)(=O)c1ccc(Cl)cc1)c1ccc(F)cc1)OCO2 | 99%
81 | Cn1c(=O)n(C)c2cc(N3CCOCC3)c(NS(=O)(=O)c3ccc(C(C)(C)C)cc3)cc21 | 81%
82 | Cc1ccc(NC(=O)CSc2ncc(S(=O)(=O)c3ccc(C(C)C)cc3)c(=O)[nH]2)cc1C | 87%
83 | CC1CCN(S(=O)(=O)c2cc(C(=O)N3CCN(c4ccccc4F)CC3)n(C)c2)CC1 | 70%
84 | Cc1nc2ccn(Cc3cccnc3)c(=O)c2cc1C(=O)NCc1ccccc1 | 72%
85 | CCc1ccc(NC(=O)Cc2c(C(=O)O)c(C)cn2C)cc1 | 87%
86 | Cc1ccccc1C(=O)NC1CCN(Cc2nnnn2C2CCCC2)CC1 | 101%
87 | Cc1ccc(CNC(=O)c2cc(=O)c3cc(C)cc(C)c3o2)cc1 | 102%
88 | Brc1ccc(-c2cc(-c3ccccc3)no2)cc1 | 74%
